Assay results reported in PubChem BioAssay (Tox21).
Where “and” joins values, the source holds several entries; their conditions need not be identical. Equal entries are not always repeated. Results filed as inconclusive are left out. Where a call stands in place of a potency, no number is given. A structure can be active in one record and inactive in another. Calls of active or inactive are those of the source. Unless noted, the call rests on the fitted dose curve; in most records, active means well fitted curve in the direction sought with a large enough effect in the repeat runs; inconclusive means weak or mixed curves; inactive means no such curve, though single readings can be large; an effect the other way counts as inactive or inconclusive.

Legend:
[1] = target: Progesterone receptor (Homo sapiens) (UniProt P06401); assay: qHTS assay to identify small molecule agonists of the progesterone receptor (PR) signaling pathway (AID 1346784; calls by dose curve; further: nearly all actives have a fitted effect of over 30% in size)
Method in brief: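 Beta-lactamase reporter read-out: after 16 hr compound treatment at 37C and a further 2 hr at room temperature with LiveBLAzer B/G FRET substrate, fluorescence was measured in PR-UAS-bla HEK 293T cells grown in 2% charcoal-stripped serum.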

[2] = target: Progesterone receptor (Homo sapiens) (UniProt P06401); assay: qHTS assay to identify small molecule antagonists of the progesterone receptor (PR) signaling pathway (AID 1346795; active means well fitted inhibition curve with a large enough effect in the signal ratio in the repeat runs, not every such curve was filed as active; the % refers to the signal ratio; further: potency means the concentration at half of the fitted maximal effect)
Method in brief: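 Read-out is fluorescence from the LiveBLAzer B/G FRET substrate, cleaved by a UAS-controlled beta-lactamase in PR-UAS-bla HEK293T cells after 16 hr exposure to compound plus 1 nM promegestone (final), followed by 2 hr at room temperature.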

[3] = qHTS assay to identify small molecule antagonists of the progesterone receptor (PR) signaling pathway - cell viability counter screen (AID 1346798); further: nearly all actives have a fitted effect of over 50% in size; further: potency means the concentration at half of the fitted maximal effect
Method in brief: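 HEK293T PR-UAS-bla, 2% charcoal-stripped FBS; 4 hr pre-plate; cpd + R5020, 16 h 37C; LiveBLAzer read first; then CellTiter-Glo 30 min RT, luminescence.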

[4] = qHTS assay to identify small molecule agonists of the progesterone receptor (PR) signaling pathway - cell viability counter screen (AID 1346799; calls by dose curve; further: nearly all actives have a fitted effect of over 45% in size)
Method in brief: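 Luminescence from CellTiter-Glo, added after the beta-lactamase FRET read in the same wells, gave cytotoxicity in PR-UAS-bla HEK293T cells treated with compounds for 16 hr at 37C.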

[5] = qHTS assay to identify small molecule antagonists of the TGF-beta/Smad signaling pathway - cell viability counter screen (AID 1346824); further: nearly all actives have a fitted effect of over 50% in size
Method in brief: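 Cytotoxicity counter-screen run in the same wells as the beta-lactamase Smad reporter read: CellTiter-Glo luminescence after 30 min at room temperature. HEK 293T SBE-bla cells had 5 hr compound exposure at 37 C with TGF-beta1 (0.25 ng/mL stock).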

[6] = qHTS assay to identify small molecule agonists of the TGF-beta/Smad signaling pathway - cell viability counter screen (AID 1346829); further: nearly all actives have a fitted effect of over 45% in size; further: potency means the concentration at half of the fitted maximal effect
Method in brief: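 Same-well cytotoxicity: CellTiter-Glo added after the 2 hr room-temperature beta-lactamase substrate step, luminescence measured 30 min later; cells had 5 hr of compound at 37 C.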

[7] = qHTS assay to identify small molecule agonists of the TGF-beta/Smad signaling pathway (AID 1346859; active means well fitted activation curve with a large enough effect in the signal ratio in the repeat runs, not every such curve was filed as active; the % refers to the signal ratio; further: series mostly up to about 77 µM)
Method in brief: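 SBE-bla HEK 293T, 4,000 cells/well, plated o/n; cpd in DMSO, 5 hr, 37 C/5% CO2; B/G FRET substrate 2 hr RT; ex 405, em 460/530 nm.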

[8] = target: Thyrotropin-releasing hormone receptor (Homo sapiens) (UniProt P34981); assay: qHTS assay to identify small molecule antagonists of the thyrotropin-releasing hormone receptor (TRHR) signaling pathway (AID 1346877; active means well fitted inhibition curve with a large enough effect in the repeat runs, not every such curve was filed as active; further: series mostly up to about 51 µM)
Method in brief: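 TRHR-expressing HEK293 cells were seeded, cultured 18 h at 37 °C, then loaded with calcium dye for 2 h. Compounds were pre-incubated 5 min at room temperature before 1 nM TRH (final) was added, and kinetic fluorescence was recorded for 3 min.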

[9] = target: Thyrotropin-releasing hormone receptor (Homo sapiens) (UniProt P34981); assay: qHTS assay to identify small molecule agonists of the thyrotropin-releasing hormone receptor (TRHR) signaling pathway (AID 1346891; calls by dose curve; further: series mostly up to about 58 µM)
Method in brief: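 Intracellular calcium rise, read as fluorescence every second for 3 min, served as the agonist signal in dye-loaded HEK293 cells expressing TRHR; each compound ran at 15 concentrations in triplicate.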

[10] = Human pregnane X receptor (PXR) small molecule agonists, qHTS cell viability counter screen (AID 1346977); further: nearly all actives have a fitted effect of over 50% in size; further: potency means the concentration at half of the fitted maximal effect
Method in brief: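 PXR-Luc HepG2, 2,000 cells/well, 5% charcoal-stripped FBS; 5hr settle; cpd 24hr, 37C/5% CO2; CellTiter-Fluor at 23hr, read 1hr later (fluorescence).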

[11] = Caspase-3/7 induction in HepG2 cells by small molecules, qHTS assay (AID 1346978); further: nearly all actives have a fitted effect of over 15% in size
Method in brief: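 Caspase-3/7 induction was measured by Caspase-Glo 3/7 luminescence (30 min, room temperature) after a 17 hr compound exposure of wild-type HepG2 cells seeded at 2,000 per well and pre-incubated 5 hr.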

[12] = Caspase-3/7 induction in CHO-K1 cells by small molecules, qHTS cell viability counter screen (AID 1346979); further: nearly all actives have a fitted effect of over 35% in size; further: potency means the concentration at half of the fitted maximal effect
Method in brief: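 Cells (CHO-K1, wild type) are plated at 1,500 per well and incubated 5hr. Test compounds in DMSO are then pinned in, followed by 16hr at 37C and 5% CO2. Viability is read by CellTiter-Fluor fluorescence after 1hr.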

[13] = Caspase-3/7 induction in CHO-K1 cells by small molecules, qHTS assay (AID 1346980); further: nearly all actives have a fitted effect of over 15% in size
Method in brief: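 Luminescent Caspase-Glo 3/7 read (30min, room temperature) quantified apoptosis induction. Cells were wild-type CHO-K1, treated with compound for 17hr at 37 C and 5% CO2.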

[14] = Caspase-3/7 induction in HepG2 cells by small molecules, qHTS cell viability counter screen (AID 1346981); further: nearly all actives have a fitted effect of over 30% in size; further: potency means the concentration at half of the fitted maximal effect
Method in brief: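 Wild-type HepG2 cells (2,000/well) were allowed to settle for 5 hr at 37 C, 5% CO2, then dosed with compounds in DMSO by pin transfer. After 16 hr at 37 C, CellTiter-Fluor was added and fluorescence read 1 hr later.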

[15] = target: Nuclear receptor subfamily 1 group I member 2 (Homo sapiens) (UniProt O75469); assay: Human pregnane X receptor (PXR) small molecule agonists, qHTS assay (AID 1346982); further: nearly all actives have a fitted effect of over 35% in size; further: potency means the concentration at half of the fitted maximal effect
Method in brief: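 PXR-Luc HepG2 cells (CYP3A4 promoter-driven luciferase) were seeded in medium with 5% charcoal-stripped FBS, left 5 hr at 37 C, then exposed to compounds in DMSO for 24 hr. Luminescence was read after ONE-Glo addition.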

[16] = target: Cytochrome P450 2D6 (Homo sapiens) (UniProt P10635); assay: Cytochrome P450 Family 2 Subfamily D Member 6 (CYP2D6) small molecule antagonists: luciferase reporter qHTS assay (AID 1671196); further: nearly all actives have a fitted effect of over 50% in size; further: potency means the concentration at half of the fitted maximal effect
Method in brief: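 CYP2D6 enzyme–substrate mix was held with compound for 10 min at room temperature, then NADPH regeneration solution was added and the reaction ran 1 h at room temperature. Luciferin product was detected by luminescence after 20 min with detection reagent.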

[17] = target: Cytochrome P450 2C19 (Homo sapiens) (UniProt P33261); assay: Cytochrome P450 Family 2 Subfamily C Member 19 (CYP2C19) small molecule antagonists: luciferase reporter qHTS assay (AID 1671197); further: nearly all actives have a fitted effect of over 65% in size; further: potency means the concentration at half of the fitted maximal effect
Method in brief: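 Quantitative high-throughput screen of the Tox21 library using CYP2C19 with proluciferin substrate. Reaction: NADPH regeneration, 37C, 1 h, after 10 min compound preincubation at room temperature. Readout: luminescence.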

[18] = target: Cytochrome P450 2C9 (Homo sapiens) (UniProt P11712); assay: Cytochrome P450 Family 2 Subfamily C Member 9 (CYP2C9) small molecule antagonists: luciferase reporter qHTS assay (AID 1671198); further: nearly all actives have a fitted effect of over 50% in size; further: potency means the concentration at half of the fitted maximal effect
Method in brief: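 Enzyme-substrate mix preincubated with compound 10 min at room temperature; reaction started with NADPH regeneration solution, 1 h 37C. Luminescent luciferin product read after 20 min detection reagent.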

[19] = target: Nuclear receptor subfamily 1 group I member 2 (Rattus norvegicus) (UniProt Q9R1A7); assay: Rat pregnane X receptor (rPXR) activation by small molecules, qHTS assay (AID 1346983); settings: rPXR luciferase reporter cells, One-Glo luminescence, 24 h; max activation: stronger effect = higher value; further: nearly all actives have a fitted effect of over 20% in size
Method in brief: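 Luminescent readout (One-Glo luciferase, 30 min room temperature) followed 24 hr compound treatment at 37 C of rPXR cells plated 2,000 per well and preincubated 5hr; qHTS format with compounds delivered in DMSO.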

[20] = target: Nuclear receptor subfamily 1 group I member 2 (Homo sapiens) (UniProt O75469); assay: Human pregnane X receptor (PXR) activation by small molecules, qHTS assay (AID 1346985); further: nearly all actives have a fitted effect of over 40% in size; further: potency means the concentration at half of the fitted maximal effect
Method in brief: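 DPX-2 cells (HepG2 co-transfected with a PXR response element and a CYP3A4-promoter luciferase construct) were seeded at 2,000 per well, rested 5 hr at 37C, then exposed to DMSO-dissolved compounds for 24 hr. Activation was read as luciferase luminescence.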

Cytochrome P450 2C19 (Homo sapiens), sequence (P33261 whole entry, looked up): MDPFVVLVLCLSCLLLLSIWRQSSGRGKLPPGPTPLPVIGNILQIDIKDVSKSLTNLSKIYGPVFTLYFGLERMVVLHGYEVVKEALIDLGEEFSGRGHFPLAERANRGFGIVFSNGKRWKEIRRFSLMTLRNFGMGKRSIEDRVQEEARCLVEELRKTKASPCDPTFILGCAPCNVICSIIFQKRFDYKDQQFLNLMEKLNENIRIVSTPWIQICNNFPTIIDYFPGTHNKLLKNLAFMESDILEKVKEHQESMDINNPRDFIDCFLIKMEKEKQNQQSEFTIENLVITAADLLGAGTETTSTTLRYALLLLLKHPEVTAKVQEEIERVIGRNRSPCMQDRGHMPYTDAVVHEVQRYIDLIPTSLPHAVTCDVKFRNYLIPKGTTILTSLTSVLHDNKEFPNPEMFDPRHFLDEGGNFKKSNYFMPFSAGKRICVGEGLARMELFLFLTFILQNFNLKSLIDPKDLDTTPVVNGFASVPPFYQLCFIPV
Cytochrome P450 2D6 (Homo sapiens), sequence (P10635 whole entry, looked up): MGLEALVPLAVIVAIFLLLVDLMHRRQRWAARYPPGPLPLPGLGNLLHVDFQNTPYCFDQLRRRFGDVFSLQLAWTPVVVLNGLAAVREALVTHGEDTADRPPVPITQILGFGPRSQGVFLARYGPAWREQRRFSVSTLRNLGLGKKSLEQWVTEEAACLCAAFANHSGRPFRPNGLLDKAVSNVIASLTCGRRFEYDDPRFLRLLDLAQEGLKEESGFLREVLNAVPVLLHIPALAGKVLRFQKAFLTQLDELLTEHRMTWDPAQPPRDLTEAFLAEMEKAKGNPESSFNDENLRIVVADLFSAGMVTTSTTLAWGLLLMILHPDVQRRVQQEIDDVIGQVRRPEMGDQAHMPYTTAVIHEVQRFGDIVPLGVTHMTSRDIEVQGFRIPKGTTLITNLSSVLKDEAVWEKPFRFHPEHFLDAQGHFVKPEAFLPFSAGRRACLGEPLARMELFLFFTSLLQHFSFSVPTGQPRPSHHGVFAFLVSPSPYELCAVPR
Cytochrome P450 2C9 (Homo sapiens), sequence (P11712 whole entry, looked up): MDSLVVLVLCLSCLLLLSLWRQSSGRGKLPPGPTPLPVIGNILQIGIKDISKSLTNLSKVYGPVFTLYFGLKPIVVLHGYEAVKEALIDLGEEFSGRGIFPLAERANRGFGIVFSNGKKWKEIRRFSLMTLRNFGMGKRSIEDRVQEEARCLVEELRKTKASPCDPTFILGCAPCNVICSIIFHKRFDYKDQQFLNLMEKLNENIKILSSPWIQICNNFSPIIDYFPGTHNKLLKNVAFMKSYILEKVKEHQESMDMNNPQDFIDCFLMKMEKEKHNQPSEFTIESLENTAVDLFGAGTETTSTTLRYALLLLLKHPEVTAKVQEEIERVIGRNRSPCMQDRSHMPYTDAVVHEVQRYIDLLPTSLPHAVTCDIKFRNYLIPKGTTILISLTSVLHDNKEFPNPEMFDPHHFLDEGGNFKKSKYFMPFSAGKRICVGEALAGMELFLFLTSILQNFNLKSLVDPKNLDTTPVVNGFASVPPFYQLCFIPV
Thyrotropin-releasing hormone receptor (Homo sapiens), sequence (P34981 whole entry, looked up): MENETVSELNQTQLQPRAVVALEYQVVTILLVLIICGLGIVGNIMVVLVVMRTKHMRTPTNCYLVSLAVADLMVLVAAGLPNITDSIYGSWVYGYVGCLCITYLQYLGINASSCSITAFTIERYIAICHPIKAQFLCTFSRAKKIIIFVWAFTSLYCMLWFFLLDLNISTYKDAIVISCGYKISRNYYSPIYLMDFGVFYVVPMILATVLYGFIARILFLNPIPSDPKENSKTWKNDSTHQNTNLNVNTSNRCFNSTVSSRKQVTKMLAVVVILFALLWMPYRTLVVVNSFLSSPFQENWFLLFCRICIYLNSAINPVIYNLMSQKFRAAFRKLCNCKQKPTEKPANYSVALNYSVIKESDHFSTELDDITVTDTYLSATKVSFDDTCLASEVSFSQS
Nuclear receptor subfamily 1 group I member 2 (Homo sapiens), sequence (O75469 whole entry, looked up): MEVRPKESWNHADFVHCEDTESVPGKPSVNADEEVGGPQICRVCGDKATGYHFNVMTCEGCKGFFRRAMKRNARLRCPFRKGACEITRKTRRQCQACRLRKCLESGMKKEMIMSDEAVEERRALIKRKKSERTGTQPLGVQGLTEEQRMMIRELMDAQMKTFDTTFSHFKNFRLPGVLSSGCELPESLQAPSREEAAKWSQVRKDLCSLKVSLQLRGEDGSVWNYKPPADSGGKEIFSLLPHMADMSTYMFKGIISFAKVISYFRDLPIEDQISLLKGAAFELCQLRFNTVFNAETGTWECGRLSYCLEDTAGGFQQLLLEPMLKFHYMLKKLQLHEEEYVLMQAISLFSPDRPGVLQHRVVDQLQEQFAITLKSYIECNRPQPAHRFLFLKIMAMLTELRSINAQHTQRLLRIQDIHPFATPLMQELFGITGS
Progesterone receptor (Homo sapiens), sequence (P06401 whole entry, looked up): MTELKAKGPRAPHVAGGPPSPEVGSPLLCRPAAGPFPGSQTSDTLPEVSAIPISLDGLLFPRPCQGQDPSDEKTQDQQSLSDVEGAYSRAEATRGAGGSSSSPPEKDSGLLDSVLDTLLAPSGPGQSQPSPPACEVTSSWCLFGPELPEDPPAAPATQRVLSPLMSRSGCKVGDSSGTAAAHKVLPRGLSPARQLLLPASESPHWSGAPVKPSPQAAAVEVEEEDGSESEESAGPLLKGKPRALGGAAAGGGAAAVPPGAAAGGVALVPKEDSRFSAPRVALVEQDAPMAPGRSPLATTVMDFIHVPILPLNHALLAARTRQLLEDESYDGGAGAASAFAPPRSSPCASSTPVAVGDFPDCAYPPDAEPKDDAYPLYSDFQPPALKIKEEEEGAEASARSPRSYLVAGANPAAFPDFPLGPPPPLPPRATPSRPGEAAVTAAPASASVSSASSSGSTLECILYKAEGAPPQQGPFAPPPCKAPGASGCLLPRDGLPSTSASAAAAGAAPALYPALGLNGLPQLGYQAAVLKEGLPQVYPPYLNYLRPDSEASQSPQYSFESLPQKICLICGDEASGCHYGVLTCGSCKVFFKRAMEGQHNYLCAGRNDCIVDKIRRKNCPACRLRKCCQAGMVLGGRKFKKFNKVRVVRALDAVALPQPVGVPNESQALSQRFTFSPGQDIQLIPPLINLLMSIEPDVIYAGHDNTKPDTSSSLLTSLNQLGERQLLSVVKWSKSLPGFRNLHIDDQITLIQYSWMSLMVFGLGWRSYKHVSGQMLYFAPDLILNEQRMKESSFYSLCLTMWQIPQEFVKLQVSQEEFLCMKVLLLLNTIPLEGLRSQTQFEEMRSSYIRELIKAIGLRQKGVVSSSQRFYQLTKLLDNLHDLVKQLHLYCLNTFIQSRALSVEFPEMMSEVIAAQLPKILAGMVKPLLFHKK
Nuclear receptor subfamily 1 group I member 2 (Rattus norvegicus), sequence (Q9R1A7 whole entry, looked up): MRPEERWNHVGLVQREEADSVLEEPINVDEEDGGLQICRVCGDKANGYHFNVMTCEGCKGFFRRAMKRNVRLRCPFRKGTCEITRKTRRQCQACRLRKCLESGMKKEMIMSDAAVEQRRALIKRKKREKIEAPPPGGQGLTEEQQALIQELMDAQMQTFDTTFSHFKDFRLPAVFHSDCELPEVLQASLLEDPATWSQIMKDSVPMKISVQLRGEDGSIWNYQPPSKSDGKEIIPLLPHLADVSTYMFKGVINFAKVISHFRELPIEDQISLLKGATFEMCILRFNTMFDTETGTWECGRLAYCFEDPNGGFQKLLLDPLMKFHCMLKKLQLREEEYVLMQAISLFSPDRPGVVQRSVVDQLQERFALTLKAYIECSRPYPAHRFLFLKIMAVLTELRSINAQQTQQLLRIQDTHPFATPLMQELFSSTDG

| Structure (SMILES) | Potency [1] | Potency [2] | Potency [3] | Potency [4] | Potency [5] | Potency [6] | outcome [7] | outcome [8] | Potency [9] | Potency [10] | Potency [11] | Potency [12] | outcome [13] | Potency [14] | Potency [15] | Potency [16] | Potency [17] | Potency [18] | max activation [19] | Potency [20] |
| --- | --- | --- | --- | --- | --- | --- | --- | --- | --- | --- | --- | --- | --- | --- | --- | --- | --- | --- | --- | --- |
| CCCCOCCOCCOC(C)=O | inactive | inactive | inactive | inactive | inactive | inactive | inactive | inactive | inactive | inactive | inactive | inactive | inactive | inactive | inactive | inactive | inactive | inactive | – | – |
| O=c1cc[nH]c(=O)[nH]1 | inactive | inactive | inactive | inactive | inactive | inactive | inactive | inactive | inactive | inactive | inactive | inactive | inactive | inactive | inactive | inactive | inactive | inactive | -0.198% (inactive) | inactive |
| CCCCCCCCCCCCCCCCCC(=O)OCC(O)CO (stereo not drawn) | inactive | inactive | inactive | inactive | inactive | inactive | inactive | inactive | inactive | inactive | inactive | inactive | inactive | inactive | inactive | inactive | inactive | inactive | 0.317% (inactive) | inactive |
| CC1(C)O[C@@H]2[C@@H](CO[C@@]3(COS(N)(=O)=O)OC(C)(C)O[C@@H]23)O1 | inactive | inactive | inactive | inactive | inactive | inactive | inactive | inactive | inactive | inactive | inactive | inactive | inactive | inactive | inactive | inactive | 4.9 µM (active) | inactive | -4.73% (inactive) | inactive |
| COc1ccc(C(=O)c2ccccc2)c(O)c1 | inactive | 30.1 µM (active) | inactive | inactive | inactive | inactive | inactive | inactive | inactive | inactive | inactive | inactive | inactive | inactive | 60.1 µM (active) and 54.5 µM (active) | 44.1 µM (active) | 5.55 µM (active) and 10 µM (active) and 4.9 µM (active) | 39.3 µM (active) and 35.6 µM (active) and 24.5 µM (active) | – | – |
| COc1cc2c(c(OC)c1OC)-c1ccc(OC)c(=O)cc1[C@@H](NC(C)=O)CC2 | inactive | – | – | – | inactive | inactive | inactive | – | – | inactive | inactive | 381 nM (active) and 43.3 nM (active) and 298 nM (active) | inactive | inactive | 2.14 µM (active) and 5.4 nM (active) | inactive | inactive | inactive | – | – |
| CC(C)(C)CC(C)(C)c1ccc(O)c(-n2nc3ccccc3n2)c1 | inactive | inactive | 49.2 µM (active) | – | – | 44.3 µM (active) and inactive | inactive | inactive | inactive | inactive | inactive | inactive | inactive | inactive | 27.7 µM (active) and 11.9 µM (active) | 40.5 µM (active) and inactive | 36.1 µM (active) and 20 µM (active) | 20.3 µM (active) and 10 µM (active) and 12.3 µM (active) | -2.63% (inactive) | 7.94 µM (active) |
| CCN(CC)CCOC(=O)c1ccc(N)cc1 | – | inactive | inactive | inactive | inactive | inactive | inactive | inactive | inactive | inactive | inactive | inactive | inactive | inactive | inactive | 5.95 µM (active) and 15.5 µM (active) | inactive | inactive | -0.318% (inactive) | inactive |
| C=CC(=O)NC(C)(C)CS(=O)(=O)O | inactive | inactive | inactive | inactive | inactive | inactive | inactive | – | – | inactive | inactive | inactive | inactive | inactive | inactive | 49.2 µM (active) and inactive | inactive | inactive | – | – |
| NC(=O)N/N=C/c1ccc([N+](=O)[O-])o1 | – | inactive | inactive | inactive | inactive | inactive | inactive | inactive | inactive | inactive and 27.3 µM (active) and 26.6 µM (active) | inactive | inactive and 42.4 µM (active) and 29.8 µM (active) | inactive | inactive and 58.4 µM (active) | inactive and 7.7 µM (active) | inactive | inactive and 39.9 µM (active) and 43.6 µM (active) | inactive | -4.99% (inactive) | – |
| CCCCNC(=O)NS(=O)(=O)c1ccc(N)cc1 | – | inactive | inactive | inactive | inactive | inactive | inactive | inactive | inactive | inactive | inactive | inactive | inactive | inactive | inactive | inactive | inactive | inactive | -2.23% (inactive) | inactive |
| CC1=NN(c2ccccc2)C(=O)C1 | – | inactive | inactive | inactive | inactive | inactive | inactive | inactive | inactive | inactive | inactive | inactive | inactive | inactive | inactive | 31.9 µM (active) and inactive | 71.4 µM (active) and inactive | 11.3 µM (active) and 11.2 µM (active) and 17.4 µM (active) | -4.19% (inactive) | inactive |
